# System: PPARg:RXRa 270nM:90nM, anti-RXR (NR concentration 270 nM, RXRa partner concentration 90 nM)
# Assay: PBM binding z-score (relative to random genomic background probes); higher = stronger binding; sequences stand for … in GC…GCGATTGACAGCGTAGAATGAAGG
# Summary of the method: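 Binding buffer was PBS pH 7.4 with 2% milk, 0.02% Triton X-100, 1 mM DTT, 0.2 mg/mL BSA and 0.4 mg/ml salmon testes DNA. In it, ligand-free nuclear receptor dimers were incubated 1 h on custom Agilent 4×180K protein-binding microarrays carrying double-stranded probes. Antibodies against each partner (one per run) detected binding, and z-scores were calculated against random background probes after regression normalization of scanned fluorescence.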
row,Sequence,PBM binding z-score
1,TCAATGAGGTTAAAGATCAGGGAACGTGGCGTCG,5.65
2,TAGCTTAGGTCATTGGGCCAGTATAGTACGCATC,3.44
3,GGAACCAGGGCAAGTTGATAGCAGAGTTTGATGG,0.853
4,TTACCAAGATGAAGGTCGTTGATCCCTCTGTAGA,1.7
5,TCTTGTAGATCAAGCAGGTTAAGAACGCCTGAGT,1.21
6,TGAATGAGGTTAAAGATCAGGGCACGTGGCGTCG,6.11
7,ATCTCTAGGTAAGACTCCGTTCAGTGAAGAACGC,0.169
8,CCAGACAGGTAAAAGGTAACTCAGTCTGGTACGC,3.82
9,TCATATAGGTAAAAGGTGAAATTCGGTGTGGTAA,8.13
10,GGAACGAGGACAAGTTGATAGCAGAGTTTGATGG,-0.0478
11,TCGAGTAGGTTTGTCGGGGCATTCAGCCAACATA,0.144
12,GATACAGGGTCAGCTAGAGGCCAGAGTGTGGAAA,3.34
13,TAGCCAAGGTCATGGGCCAGTATACCACGCGAAC,6
14,GCTAGTTGGTGAGTAAAAGGTCACACACCGGTCG,5.23
15,CCTACTGGGCCATCAGATCATTGATATCAACGTT,1.49
16,TAGCCTAGGTCATCCGGGCCAGTATAGTGTCGGC,2.35
17,CGTCCAAGGTCAAAGGACAGTGAAGAGATGACGG,5.73
18,TCACGGAGGACACGAAAGGTCAGAGCTCGACATC,2.62
19,AATGCAGGGTCACTAGGCCAGAGTAGGTACGAAT,6.77
20,CGAACTAGGTCATTGGCAGGACAGTGAATAGTAA,6.26
21,TCATATAGGTAATACAGGTGAAGGTCGGCATCTA,3.03
22,AGAATGAGGTTAAGATCAGTGAAACAGAATACAT,2.25
